Most compounds without a hit are left out; they make up all but 0.9% or so of the library.
gsp agonist: gsp mutant agonism | gsp mutant cells, cAMP HTRF, 30 min | Potency, µM (titrated, usually from 76.9 µM), usual class: activators | hit rate 0.13% among 340,000; active = well fitted activation curve with a large enough effect; inconclusive = small, poorly fitted or top-dose-only effect, or another doubt; inactive = no such curve, though single readings can be large or run the other way; cell line not stated here;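 also: phosphodiesterase inhibitor Ro 20-1724 added with compounds to block cAMP breakdown; nearly all actives have a fitted effect of over 60% in size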
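Cells stably selected in G418 were plated at 2000/well, grown 16-24 hr, then given compounds in DMSO with the PDE inhibitor […] (300 uM solution added) for 30 min at 37C; cAMP was read by HTRF.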
gsp antag: antagonizes gsp, the McCune-Albright syndrome mutation; AID 624288; hit rate 0.4% among 340,000; gsp-mutant cells, cAMP HTRF, 30 min; Potency, µM (top dose mostly 76.9 µM), actives largely listed as inhibitors; calls by dose curve; cell line not stated here;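 also: intracellular cAMP measured with PDE inhibitor Ro 20-1724 present during compound exposure; nearly all actives have a fitted effect of over 65% in size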
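G418-selected cells were plated in DMEM/10% FBS for 16-24 h at 37C, then treated with compounds plus the PDE inhibitor […] (300 uM solution added) for 30 min at 37C. Intracellular cAMP was measured by HTRF after 30 min lysis at room temperature.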
RXFP1 antag: antagonists of human relaxin receptor RXFP1; AID 1259400; HEK293-RXFP1, relaxin-stimulated cAMP HTRF, 30 min; hits give low values; activity change, negative = inhibition, % at 57.5 µM; hit rate 0.59% among 350,000;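 active = activity change of -60% or lower, but not beyond a set lower limit; inconclusive = change between -60% and -40%, or beyond the set limit; inactive = change above -40%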
Target sequence (Q9HBX9 whole entry, looked up): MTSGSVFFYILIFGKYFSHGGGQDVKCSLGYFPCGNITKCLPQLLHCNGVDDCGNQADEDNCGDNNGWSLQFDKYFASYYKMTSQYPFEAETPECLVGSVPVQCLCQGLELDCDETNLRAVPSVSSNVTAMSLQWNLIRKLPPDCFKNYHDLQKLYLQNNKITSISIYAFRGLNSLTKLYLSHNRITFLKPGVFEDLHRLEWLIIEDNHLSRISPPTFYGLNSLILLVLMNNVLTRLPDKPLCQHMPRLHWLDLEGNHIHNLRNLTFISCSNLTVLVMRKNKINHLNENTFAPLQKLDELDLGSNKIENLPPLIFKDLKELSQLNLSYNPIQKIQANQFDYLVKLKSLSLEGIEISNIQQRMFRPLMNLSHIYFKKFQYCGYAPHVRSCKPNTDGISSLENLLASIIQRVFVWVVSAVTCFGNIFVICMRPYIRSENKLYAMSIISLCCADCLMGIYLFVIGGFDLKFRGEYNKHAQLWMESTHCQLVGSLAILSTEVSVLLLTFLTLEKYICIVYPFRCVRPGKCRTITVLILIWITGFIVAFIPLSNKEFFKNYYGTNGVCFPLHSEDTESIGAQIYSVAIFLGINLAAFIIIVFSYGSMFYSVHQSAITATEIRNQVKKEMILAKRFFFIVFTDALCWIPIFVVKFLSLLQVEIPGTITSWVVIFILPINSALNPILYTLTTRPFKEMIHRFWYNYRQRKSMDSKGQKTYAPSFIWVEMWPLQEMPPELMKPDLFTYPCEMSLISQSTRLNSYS
RXFP1 agonist: agonists of human relaxin receptor RXFP1; HEK293T-RXFP1 cAMP TR-FRET, 30 min; response scale: percent of porcine relaxin response, buffer zero; Potency, µM (doses to about 57.5 µM), most hits filed as activators; hit rate 0.3% among 370,000; AID 2676; active = well fitted activation curve with a large enough effect; inconclusive = small, poorly fitted or top-dose-only effect; also: nearly all actives have a fitted effect of over 60% in size
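Agonist response is measured as cAMP accumulation in an RXFP1-transfected HEK293T line under PDE4 inhibition. Values are scaled between buffer-only and 29 nM porcine relaxin, and EC50s come from standard Hill equation fits.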
Each line names hits and unclear results; the compound was inactive in the other large screens.

Cc1onc(-c2ccccc2Cl)c1C(=O)Oc1ccc(Cl)cc1Cl	RXFP1 antag -78 (no result: gsp agonist, gsp antag)
COc1ccc2cc(CCN3C(=O)c4ccccc4C3=O)c(=O)[nH]c2c1	gsp agonist 11µM, RXFP1 agonist inconclusive (no result: RXFP1 antag)
COC(=O)COc1cccc(NS(=O)(=O)c2cccc([N+](=O)[O-])c2)c1	none
COC(=O)c1sc2nc(C)nc(SCC(=O)N3CCC(C(=O)O)CC3)c2c1C	gsp agonist 15.8µM, RXFP1 agonist inconclusive
NC1=Nc2cccc3cccc1c23	none
N#Cc1c2n(c3c(N)ncnc13)CCCCC2	RXFP1 agonist 18µM
CC(=O)c1c(C)[nH]c(C(=O)OCC(=O)Nc2ccc(C)cc2[N+](=O)[O-])c1C	gsp antag inconclusive
CCCCS(=O)(=O)c1oc(-c2ccc(F)cc2)nc1S(=O)(=O)c1ccc(C)cc1	RXFP1 antag -71.5 (no result: gsp agonist, gsp antag)
Nc1c(O)ccc2c1C(=O)c1ccccc1C2=O	gsp antag 25µM, RXFP1 antag -80
CC1=C/C(=N\OS(=O)(=O)c2ccccc2)C(C)=CC1=O	gsp antag 28µM, RXFP1 antag inconclusive
OCCCNc1cc(-c2ccccc2)nc2cc(-c3ccc(F)cc3)nn12	gsp antag 35µM
Cc1cc(Cl)n2nc(C)c(-c3ccc(Cl)cc3)c2n1	RXFP1 antag -69
O=C(c1ccc2c(c1)N(Cc1ccccc1Cl)C(=O)c1ccccc1S2)N1CCCC1	RXFP1 antag -68 (no result: gsp agonist, gsp antag)
CCOc1ccc(-c2cc(C)n3nc(C(=O)Nc4cc(Cl)ccc4O)cc3n2)cc1	none (no result: gsp agonist, gsp antag, RXFP1 antag)
CC1=C(SCc2ccccc2)C(=O)c2ccccc2C1=O	gsp agonist 11µM, RXFP1 antag inconclusive (no result: RXFP1 agonist)
Cc1ccc2cccc(NC(=O)c3cccc4c(Br)cccc34)c2n1	none (no result: gsp agonist, gsp antag, RXFP1 antag)
O=C(Nc1ccc(F)c(F)c1)C(c1ccccc1)N1Cc2ccccc2C1=O (centres undefined)	none (no result: gsp agonist, gsp antag)
CCOC(=O)c1c(C)[nH]c(C(=O)COC(=O)CCC(=O)c2ccc3c(c2)OCCO3)c1C	gsp antag 28µM
Cc1cccc(Nc2nnc(SCC(O)=C(C#N)c3nc4ccccc4[nH]3)s2)c1	RXFP1 antag -81 (no result: RXFP1 agonist)
Cc1c(C(=O)N(C)Cc2ccccc2)sc2nc(-c3ccc(F)cc3)cn12	RXFP1 antag -67.6 (no result: gsp agonist, gsp antag)
O=C(Nc1ccc(Cl)cc1)c1cc(S(=O)(=O)N2CCc3ccccc32)ccc1F	none (no result: gsp agonist, gsp antag)
CC1(C)NC(=O)N(CC(=O)Nc2ccc(-n3cnnn3)cc2)C1=O	RXFP1 antag -71 (no result: RXFP1 agonist)
COc1ccc(-c2nc(C(=O)NCC3CCCO3)cc3c2[nH]c2ccccc23)cc1 (centres undefined)	gsp antag 28.2µM (no result: gsp agonist, RXFP1 antag)
Cc1ccc(F)cc1NC(=O)N1CCN(c2ccnc3cc(Cl)ccc23)CC1	gsp antag 35.5µM
COc1ccc(Cl)cc1NC(=O)Cn1c(=O)n(Cc2ccc(F)cc2)c(=O)c2cccnc21	none (no result: gsp agonist, gsp antag, RXFP1 antag)
CCc1ccccc1N(C(=O)c1snc(C(N)=O)c1N)C(C(=O)NCC1CCCO1)c1ccc(N(C)C)cc1 (centres undefined)	RXFP1 agonist inconclusive (no result: gsp antag)
O=C(CCCSc1ccc(Cl)cc1)Nc1cc(S(=O)(=O)N2CCOCC2)ccc1O	gsp antag 32µM
O=[N+]([O-])c1ccc(CSc2nnc3ccccn23)cc1	gsp agonist 18µM
O=C(O)c1ccccc1C(=O)N1CCc2c([nH]c3ccccc23)C1C(F)(F)F (centres undefined)	none
COc1cccc(OCc2nc3ccccc3n2CCOc2ccccc2)c1	none (no result: gsp agonist, gsp antag)
CCOc1ccc(NC(=O)N2CC3CCCN3c3ccccc32)cc1 (centres undefined)	RXFP1 antag -61 (no result: gsp agonist, gsp antag)
O=S(=O)(c1cccc(COc2ccc(Cl)cc2Cl)c1)N1CCOCC1	none
COc1ccc(C(O)(C2CCCCC2)C(CN2CCOCC2)c2ccccc2)cc1 (centres undefined)	RXFP1 antag -90
Cc1ccccc1N(C(=O)c1snc(C(N)=O)c1N)C(C(=O)NCC1CCCO1)c1ccc(F)cc1 (centres undefined)	RXFP1 antag -90.3
O=C(c1ccccc1O)N1N=C(c2ccccc2)CC1(O)C(F)(F)F (centres undefined)	RXFP1 antag -76
O=c1[nH]c2ccccc2n1CCCN1CCN(C(c2ccccc2)c2ccccc2)CC1	RXFP1 antag -75 (no result: gsp agonist, gsp antag)
CC(=O)c1c(C)[nH]c(C(=O)OCC(=O)Nc2cc(Cl)ccc2[N+](=O)[O-])c1C	gsp agonist inconclusive, gsp antag 35µM
Cc1cc(/C=N\NC(=O)c2cccs2)c(C)n1-c1ccc2ncccc2c1	gsp antag 40µM
Cc1ccc(-c2noc(CCC(=O)NCCCN3CCN(c4cccc(Cl)c4)CC3)n2)cc1	RXFP1 antag -64
CN(C(=O)CSc1ncnc2sc3c(c12)CCCC3)C1CCS(=O)(=O)C1 (centres undefined)	gsp agonist 11.2µM (no result: RXFP1 agonist)
Cc1ccc(NS(=O)(=O)c2c(C)nc3sccn3c2=O)cc1	RXFP1 antag -79.5
Cc1cc(C)n(-c2nc(Nc3ccccc3C(F)(F)F)nc(-n3nc(C)cc3C)n2)n1	gsp antag 28µM, RXFP1 antag inconclusive
Cc1cccc(N2C(=O)CCSC23C(=O)N(Cc2ccc(F)cc2)c2ccccc23)c1 (centres undefined)	RXFP1 antag -63.1 (no result: gsp agonist, gsp antag)
O=S(=O)(NCCC1=CCCCC1)c1ccc(Br)cc1	RXFP1 antag -70
COC(=O)c1cc(Cl)ccc1NS(=O)(=O)C(F)(F)F	none (no result: gsp agonist, gsp antag, RXFP1 agonist)
OCCNC(=S)NCCc1ccccc1	none
COc1ccccc1CNC(=O)CSc1ncc2c(n1)-c1cc(Cl)ccc1N(Cc1ccccc1)S2(=O)=O	none (no result: gsp agonist, gsp antag, RXFP1 antag)
S=c1nc(-c2ccccc2)[nH]c2ccccc12	gsp agonist 16µM, RXFP1 agonist inconclusive
CC1(C)CC2(CC(c3ccccc3F)c3ccc(O)c(O)c3O2)NC(=S)N1 (centres undefined)	RXFP1 antag -76.3
CCOc1ccccc1NC(=O)C(CC(C)C)NS(=O)(=O)c1ccc2c(c1)oc(=O)n2C (centres undefined)	none (no result: gsp agonist, gsp antag, RXFP1 antag)
O=C1CC(Sc2nnc(-c3ccccc3O)o2)C(=O)N1c1ccccc1 (centres undefined)	none
CCc1ccc2c(c1)NC(c1cccnc1)=NC(c1ccc(C(C)(C)C)cc1)=N2	none (no result: gsp agonist, gsp antag)
COc1ccc(OCCN2C(=O)c3ccccc3C2=O)c([N+](=O)[O-])c1	gsp agonist 10µM
Cc1c(C(=O)OCc2ccccc2)[nH]c2c1C(=O)CC(c1ccc(N(C)C)cc1)C2 (centres undefined)	none (no result: gsp agonist, gsp antag)
Cc1ccccc1C(=O)Nc1cccc(C(=O)OCc2cc(=O)n3ccsc3n2)c1	none (no result: gsp agonist, gsp antag)
COc1cccc(CNC(=O)Cn2c(=O)oc3cc(S(=O)(=O)N4CCCCCC4)ccc32)c1	none (no result: gsp agonist, gsp antag)
N#C/C(=C\c1ccccc1)C(=O)NCc1ccc(F)cc1	RXFP1 antag -65
